Results published in PubChem BioAssay (NCATS).
Unmarked numbers belong to inactive results. Inconclusive results are not listed. A call without a number means that no potency is given here. Calls of active or inactive are those of the source. Calls come from the whole dose curve; as a rule, active = well fitted curve in the direction sought with a large enough effect; inconclusive = small, poorly fitted or top-dose-only effect, or another doubt; inactive = no such curve, though single readings can be large; an effect the other way counts as inactive or inconclusive.

What was measured:
[1] = molecular target: Parathyroid hormone/parathyroid hormone-related peptide receptor (Homo sapiens) (UniProt Q03431); experiment: qHTS for PTHR1 Agonists: Optimization Screen against the NCGC LOPAC library (AID 1347079);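 note: GloSensor cAMP luminescence in HEK-293 GP2 cells expressing human PTHR1 with IBMX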
Chain of Parathyroid hormone/parathyroid hormone-related peptide receptor (Homo sapiens) (Q03431 whole entry, looked up): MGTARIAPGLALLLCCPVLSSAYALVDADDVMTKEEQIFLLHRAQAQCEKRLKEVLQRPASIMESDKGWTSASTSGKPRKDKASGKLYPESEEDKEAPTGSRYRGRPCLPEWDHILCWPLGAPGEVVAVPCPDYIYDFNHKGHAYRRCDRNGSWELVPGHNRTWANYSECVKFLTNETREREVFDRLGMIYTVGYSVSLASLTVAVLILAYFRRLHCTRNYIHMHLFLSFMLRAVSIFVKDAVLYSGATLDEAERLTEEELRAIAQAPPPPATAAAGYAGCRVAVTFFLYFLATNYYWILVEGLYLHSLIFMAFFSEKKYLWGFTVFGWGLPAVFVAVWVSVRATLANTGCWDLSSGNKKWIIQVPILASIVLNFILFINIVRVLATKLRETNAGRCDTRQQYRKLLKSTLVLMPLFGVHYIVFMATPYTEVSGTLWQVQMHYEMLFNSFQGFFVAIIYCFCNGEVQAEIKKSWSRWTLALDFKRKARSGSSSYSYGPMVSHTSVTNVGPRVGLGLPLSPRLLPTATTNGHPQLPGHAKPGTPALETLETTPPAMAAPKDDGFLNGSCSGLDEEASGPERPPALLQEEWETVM
Method in brief: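 Compounds were tested across a qHTS titration. PTHR1-expressing GP2 cells report cAMP rises via GloSensor luminescence after 1 hr compound exposure at 37C with IBMX present.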

[2] = qHTS of pediatric cancer cell lines to identify multiple opportunities for drug repurposing: Primary screen for TC32 cells (AID 1347089); note: nearly all actives have a fitted effect of over 60% in size; note: potency is the fitted concentration of half-maximal effect
Method in brief: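 In the primary qHTS, MIPE compounds were tested at 11 concentrations (0.78 nM to 46 µM) and NPC compounds at 8 (0.59 nM to 46 µM) on TC32 cells for 48 h. CellTiter-Glo luminescence gave viability.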

[3] = qHTS of pediatric cancer cell lines to identify multiple opportunities for drug repurposing: Primary screen for DAOY cells (AID 1347090); note: series mostly up to about 46 µM; nearly all actives have a fitted effect of over 55% in size
Method in brief: (§1)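 Eight- or eleven-point concentration series, 48 h treatment at 37 degrees C in growth media; readout CellTiter-Glo luminescence. Potency and efficacy were taken from the concentration-response curves.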

[4] = qHTS of pediatric cancer cell lines to identify multiple opportunities for drug repurposing: Primary screen for SJ-GBM2 cells (AID 1347091); note: potency is the fitted concentration of half-maximal effect
Method in brief: as §1

[5] = qHTS of pediatric cancer cell lines to identify multiple opportunities for drug repurposing: Primary screen for A673 cells (AID 1347092); note: nearly all actives have a fitted effect of over 45% in size; note: potency is the fitted concentration of half-maximal effect
Method in brief: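 48 h compound exposure, A673, 500-1,000 cells/well, 37 degrees C/5% CO2. MIPE: 11-point, 0.78 nM-46 µM; NPC: 8-point, 0.59 nM-46 µM (final). Readout CellTiter-Glo luminescence after 15 min RT.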

[6] = qHTS of pediatric cancer cell lines to identify multiple opportunities for drug repurposing: Primary screen for SK-N-MC cells (AID 1347093); note: potency is the fitted concentration of half-maximal effect; for activity change, negative = cytotoxic: series mostly up to about 46 µM
Method in brief: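 Metabolically active cells were quantified by ATP-dependent luminescence (CellTiter-Glo, 15 min at room temperature) following 48 h treatment. Cells had been plated at 500-1,000 per well and settled for 5 h beforehand.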

[7] = qHTS of pediatric cancer cell lines to identify multiple opportunities for drug repurposing: Primary screen for BT-37 cells (AID 1347094); note: potency is the fitted concentration of half-maximal effect; for activity change, negative = cytotoxic: series mostly up to about 57 µM
Method in brief: (§2)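 ATP-based luminescence (CellTiter-Glo) quantifies viability after a 48-hour exposure. Compounds are dosed across 8 or 11 final concentrations; DMSO and 2.3 µM bortezomib serve as controls.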

[8] = qHTS of pediatric cancer cell lines to identify multiple opportunities for drug repurposing: Primary screen for NB-EBc1 cells (AID 1347095); note: potency is the fitted concentration of half-maximal effect
Method in brief: as §2

[9] = qHTS of pediatric cancer cell lines to identify multiple opportunities for drug repurposing: Primary screen for U-2 OS cells (AID 1347096); note: nearly all actives have a fitted effect of over 50% in size; note: potency is the fitted concentration of half-maximal effect
Method in brief: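 Cells (500-1,000/well) in growth media were settled 5 h at 37 degrees C, then given compounds for 48 h. Viability was read as CellTiter-Glo luminescence. Primary runs used MIPE at 11 points (0.78 nM-46 µM) and NPC at 8 points (0.59 nM-46 µM); follow-ups used 11 points.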

[10] = molecular target: Tyrosine-protein phosphatase non-receptor type substrate 1 (Homo sapiens) + Leukocyte surface antigen CD47 (Homo sapiens) (UniProt P78324+Q08722); experiment: CD47-SIRPalpha protein protein interaction - Alpha assay qHTS validation (AID 1347059);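 note: bead proximity luminescence from CD47 binding SIRPalpha after compound preincubation with SIRPalpha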
Chain of Tyrosine-protein phosphatase non-receptor type substrate 1 (Homo sapiens) + Leukocyte surface antigen CD47 (Homo sapiens) (P78324 whole entry, looked up, the tested form may be a part): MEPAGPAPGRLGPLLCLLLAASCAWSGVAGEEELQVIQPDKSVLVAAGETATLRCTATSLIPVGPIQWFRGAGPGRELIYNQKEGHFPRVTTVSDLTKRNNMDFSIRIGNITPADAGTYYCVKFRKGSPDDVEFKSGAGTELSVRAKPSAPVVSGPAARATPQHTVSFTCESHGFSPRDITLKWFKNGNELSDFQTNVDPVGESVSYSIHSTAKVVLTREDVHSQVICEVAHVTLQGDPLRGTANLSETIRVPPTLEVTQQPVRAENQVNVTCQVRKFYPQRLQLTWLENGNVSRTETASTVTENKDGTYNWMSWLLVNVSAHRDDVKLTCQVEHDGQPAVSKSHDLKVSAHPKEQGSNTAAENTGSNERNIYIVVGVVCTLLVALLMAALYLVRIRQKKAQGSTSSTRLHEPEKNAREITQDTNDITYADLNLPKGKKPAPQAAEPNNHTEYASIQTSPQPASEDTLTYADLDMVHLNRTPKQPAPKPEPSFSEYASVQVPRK
Chain of Tyrosine-protein phosphatase non-receptor type substrate 1 (Homo sapiens) + Leukocyte surface antigen CD47 (Homo sapiens) (Q08722 whole entry, looked up, the tested form may be a part): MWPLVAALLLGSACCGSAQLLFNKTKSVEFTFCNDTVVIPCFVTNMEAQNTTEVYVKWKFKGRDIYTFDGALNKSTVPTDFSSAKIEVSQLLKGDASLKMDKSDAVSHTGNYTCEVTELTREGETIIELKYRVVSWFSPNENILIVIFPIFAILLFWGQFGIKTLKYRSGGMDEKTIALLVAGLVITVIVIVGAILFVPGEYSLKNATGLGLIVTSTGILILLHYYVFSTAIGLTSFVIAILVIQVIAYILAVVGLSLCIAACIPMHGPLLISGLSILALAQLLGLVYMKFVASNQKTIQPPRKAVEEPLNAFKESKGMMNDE
Method in brief: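 Soluble extracellular domains: Avi-tag biotinylated SIRPalpha (25 nM) preincubated 30 min RT with compound, then 6His-CD47 (12.5 nM) 30 min; Ni-NTA acceptor and streptavidin donor beads (10 ug/mL) 30 min, AlphaScreen read. PBS pH 7.4, 0.05% IGEPAL.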

With `CC1=C(CC(=O)O)c2cc(F)ccc2/C1=C\c1ccc(S(C)=O)cc1` (centres undefined) the Potency [1] was “inactive”, the Potency [2] was “inactive” and the Potency [3] was “inactive”. For the same molecule, the Potency [4] was “inactive”, the Potency [5] was “inactive” and the Potency [6] was “inactive”. The Potency [7] was “inactive”, the Potency [8] was “inactive” and the Potency [9] was “inactive”.
For `CSc1ccc2c(c1)C(N1CCN(C)CC1)Cc1ccccc1S2` (centres undefined), the Potency [1] was “inactive”, the Potency [3] was “inactive” and the Potency [8] was “inactive”. The Potency [9] was “inactive”.
With `CC(C)(C(=O)O)c1ccc(C(O)CCCN2CCC(C(O)(c3ccccc3)c3ccccc3)CC2)cc1` (centres undefined) the Potency [1] was “inactive”, the Potency [2] was “inactive” and the Potency [4] was “inactive”. The Potency [5] was “inactive”, the Potency [6] was “inactive” and the Potency [8] was “inactive”. The Potency [9] was “inactive”.
In the case of `CN1CCC[C@@H]1Cc1c[nH]c2ccc(CCS(=O)(=O)c3ccccc3)cc12`, the outcome [10] is reported as “inactive”, the Potency [2] is reported as “inactive” and the Potency [3] is reported as “inactive”. The Potency [4] was “inactive”, the Potency [5] was “inactive” and the Potency [6] was “inactive”. The Potency [7] was “inactive”, the Potency [8] was “inactive” and the Potency [9] was “inactive”.
In the case of `COc1cc(C(=O)N2CCOCC2)cc(OC)c1OC`, the Potency [2] is reported as “inactive”, the Potency [3] is reported as “inactive” and the Potency [4] is reported as “inactive”. The Potency [5] was “inactive”, the Potency [6] was “inactive” and the Potency [7] was “inactive”. For the same molecule, the Potency [8] was “inactive” and the Potency [9] was “inactive”.
With `Oc1cn2c(n1)Nc1ccc(Cl)c(Cl)c1C2` the Potency [2] was “inactive”, the Potency [3] was “inactive” and the Potency [4] was “inactive”. For the same molecule, the Potency [5] was “inactive”, the Potency [6] was “inactive” and the Potency [7] was “inactive”. The Potency [8] was “inactive” and the Potency [9] was “inactive”.
In the case of `C[C@H](NC(CCc1ccccc1)C(=O)O)C(=O)N1CCC[C@H]1C(=O)O` (some centres undefined), the outcome [10] is reported as “inactive”, the Potency [2] is reported as “inactive” and the Potency [3] is reported as “inactive”. The Potency [4] was “inactive”, the Potency [5] was “inactive” and the Potency [6] was “inactive”. The Potency [8] was “inactive” and the Potency [9] was “inactive”.
In the case of `CC[C@H]1CN2CCc3cc(OC)c(OC)cc3[C@@H]2C[C@@H]1C[C@H]1NCCc2cc(OC)c(OC)cc21`, the outcome [10] is reported as “inactive”, the Potency [1] is reported as “inactive” and the Potency [2] is reported as 0.333 µM (active). The Potency [6] was 0.211 µM (active), the Potency [8] was 0.75 µM (active) and the Potency [9] was 1.33 µM (active).
With `NC(N)=NCCC[C@H](N)C(=O)O` the Potency [1] was “inactive”, the activity change, negative = cytotoxic [2] was 3.73% [at 4.81 µM] and the activity change, negative = cytotoxic [3] was -2.71% [at 4.84 µM]. For the same molecule, the activity change, negative = cytotoxic [5] was 0.848% [at 4.84 µM], the activity change, negative = cytotoxic [6] was -27.1% [at 4.84 µM] and the activity change, negative = cytotoxic [8] was 12% [at 4.84 µM]. It also gave an activity change, negative = cytotoxic [9] of 2.69% [at 4.84 µM].
With `COC(=O)C1=C(C)NC(C)=C(C(=O)OC)C1c1ccccc1[N+](=O)[O-]` the Potency [1] was “inactive”, the Potency [2] was “inactive” and the Potency [5] was “inactive”. The Potency [7] was “inactive” and the Potency [9] was “inactive”.
In the case of `N[C@@H](CSCCCO)C(=O)O`, the Potency [2] is reported as “inactive”, the Potency [3] is reported as “inactive” and the Potency [4] is reported as “inactive”. For the same molecule, the Potency [5] was “inactive”, the Potency [6] was “inactive” and the Potency [7] was “inactive”. For the same molecule, the Potency [8] was “inactive” and the Potency [9] was “inactive”.
In the case of `Nc1ncnc2c1ncn2[C@@H]1O[C@H](CO)[C@@H](O)[C@H]1O`, the outcome [10] is reported as “inactive”, the Potency [1] is reported as “inactive” and the Potency [3] is reported as “inactive”. For the same molecule, the Potency [4] was “inactive”, the Potency [7] was “inactive” and the Potency [8] was “inactive”. For the same molecule, the Potency [9] was “inactive”.
In the case of `Cn1cc[nH]c1=S`, the Potency [2] is reported as “inactive”, the Potency [3] is reported as “inactive” and the Potency [4] is reported as “inactive”. For the same molecule, the Potency [5] was “inactive”, the Potency [6] was “inactive” and the Potency [7] was “inactive”. For the same molecule, the Potency [8] was “inactive” and the Potency [9] was “inactive”.
For `Cc1c(O)cccc1C(=O)N[C@@H](CSc1ccccc1)[C@H](O)CN1C[C@H]2CCCC[C@H]2C[C@H]1C(=O)NC(C)(C)C`, the outcome [10] was “inactive”, the Potency [4] was 21.1 µM (active) and the Potency [6] was 26.6 µM (active). For the same molecule, the Potency [9] was 21.1 µM (active).
For `NC1[C@H]2CN(c3nc4c(cc3F)c(=O)c(C(=O)O)cn4-c3ccc(F)cc3F)C[C@@H]12` (some centres undefined), the outcome [10] was “inactive”, the Potency [5] was 13.3 µM (active) and the Potency [6] was “inactive”. The Potency [8] was “inactive” and the Potency [9] was “inactive”.
With `NC(=O)NC(=O)Cc1ccccc1` the Potency [2] was “inactive”, the Potency [3] was “inactive” and the Potency [4] was “inactive”. The Potency [5] was “inactive”, the Potency [6] was “inactive” and the Potency [7] was “inactive”. The Potency [8] was “inactive” and the Potency [9] was “inactive”.
In the case of `CSc1ccc2c(c1)N(CCC1CCCCN1C)c1ccccc1S2` (centres undefined), the Potency [1] is reported as “inactive”, the Potency [5] is reported as 21.1 µM (active) and the Potency [7] is reported as 24.6 µM (active). For the same molecule, the Potency [8] was “inactive”.
In the case of `CCN(CC)CCCC(C)Nc1c2ccc(Cl)cc2nc2ccc(OC)cc12` (centres undefined), the Potency [1] is reported as “inactive”, the Potency [2] is reported as “inactive” and the Potency [5] is reported as 21.1 µM (active). The Potency [7] was 27.6 µM (active), the Potency [8] was 15 µM (active) and the Potency [9] was “inactive”.
In the case of `O=C1c2c(O)cccc2Cc2cccc(O)c21`, the Potency [2] is reported as “inactive”, the Potency [3] is reported as “inactive” and the Potency [4] is reported as “inactive”. For the same molecule, the Potency [5] was “inactive”, the Potency [6] was “inactive” and the Potency [7] was “inactive”. For the same molecule, the Potency [8] was “inactive” and the Potency [9] was “inactive”.
